# Results: PubChem BioAssay (EPA / NIEHS)
# Results filed as inconclusive are left out. Activity calls are given as the source filed them. How the source made its calls: active means hit-call score of the fitted dose curve at least 0.9, where 1 is the maximum; inconclusive means response in the unintended direction; inactive means score below 0.9.
# Key:
# [1] = Tanguay_ZF_120hpf_TRUN_legacy: (Legacy) Oregon State University Tanguay Lab 120 Hour Post-fertilization zebrafish Assay for Truncated Body (AID 2283655)
# Outline: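 Tropical 5D wild-type embryos, dechorionated with pronase at 4 hpf, were placed singly in wells at 6 hpf and statically exposed at 28C until 120 hpf, final DMSO 0.64%. Truncated body was scored present/absent by brightfield microscopy.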
# [2] = Tanguay_ZF_120hpf_NC_legacy: (Legacy) Oregon State University Tanguay Lab 120 Hour Post-fertilization zebrafish Assay for Notochord and Tail Malformation (AID 2283656)
# Outline: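 Dechorionated 5D zebrafish, 1/well from 6 hpf; static exposure to 120 hpf, 28C, sealed, dark; final DMSO 0.64% v/v. NC scored binary (present/absent); dead embryos not scored. Fit vs DMSO baseline, gain direction.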
# [3] = Tanguay_ZF_120hpf_TR_legacy: (Legacy) Oregon State University Tanguay Lab 120 Hour Post-fertilization zebrafish Assay for Touch Response (AID 2283667)
# Outline: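 Tropical 5D wild-type zebrafish embryos were exposed statically in sealed, foil-covered plates at 28C until 120 hpf, with 0.64% (vol/vol) final DMSO. Touch response was scored as present or absent; embryos that died were not scored.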
# [4] = read-out: ABC Transporter (ABCB1), ABCB1 (gene 5243); assay: CLD_ABCB1_6hr: CellzDirect (CLD) Gene Expression Assay for ABC Transporter (ABCB1) at 6 hours (AID 2283659);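 further: hits raise ABCB1 transcript above the DMSO vehicle baseline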
# Outline: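 Primary human hepatocytes (two donor preparations) dosed daily for two days with chemicals at multiple concentrations, 0.2% DMSO vehicle; harvested 6 h post-dose. ABCB1 mRNA induction quantified by qNPA chemiluminescence; gain-of-signal fitted versus DMSO.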
# [5] = read-out: xenobiotic metabolism (CYP1A1), CYP1A1 (gene 1543); assay: CLD_CYP1A1_6hr: CellzDirect (CLD) Gene Expression Assay for xenobiotic metabolism (CYP1A1) at 6 hours (AID 2283661)
# Outline: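 Primary human hepatocytes from two donors, compound versus 0.2% DMSO vehicle. CYP1A1 mRNA measured 6 h after dosing by quantitative nuclease protection assay with chemiluminescent read-out; induction fitted relative to DMSO, cytotoxicity flagged by microscopy.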
# [6] = read-out: xenobiotic metabolism (CYP1A2), CYP1A2 (gene 1544); assay: CLD_CYP1A2_6hr: CellzDirect (CLD) Gene Expression Assay for xenobiotic metabolism (CYP1A2) at 6 hours (AID 2283663)
# Outline: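 Primary human hepatocytes from two donor preparations, dosed daily with multiple concentrations in 0.2% DMSO and harvested at 6 h. CYP1A2 mRNA induction measured by chemiluminescent qNPA, gain of signal fitted against DMSO; cytotoxicity flagged morphologically.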
# [7] = read-out: xenobiotic metabolism (CYP2C9), CYP2C9 (gene 1559); assay: CLD_CYP2C9_6hr: CellzDirect (CLD) Gene Expression Assay for xenobiotic metabolism (CYP2C9) at 6 hours (AID 2283664)
# Outline: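 Primary human hepatocytes dosed daily with test chemicals at multiple concentrations; harvested at 6 h. CYP2C9 mRNA induction measured by qNPA chemiluminescence. Gain of signal fitted against 0.2% DMSO vehicle; cytotoxicity annotated from phase-contrast morphology.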
# [8] = read-out: organic anion transporter (SLCO1B1), SLCO1B1 (gene 10599); assay: CLD_SLCO1B1_6hr: CellzDirect (CLD) Gene Expression Assay for organic anion transporter (SLCO1B1) at 6 hours (AID 2283668);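 further: active means mRNA induction above DMSO baseline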
# Outline: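 Primary human hepatocytes dosed daily with test chemicals (multiple concentrations) in 0.2% DMSO vehicle; harvested at 6 h. SLCO1B1 mRNA quantified by qNPA chemiluminescence, fitted as gain-of-signal versus DMSO; cytotoxicity from phase-contrast morphology flagged alongside.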
# [9] = CLD_ACTIN_24hr: CellzDirect (CLD) Gene Expression Assay for Baseline Control (Actin) at 24 hours (AID 2283670)
# Outline: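 Primary human hepatocytes dosed over multiple concentrations with 0.2% DMSO vehicle; actin mRNA measured at 24 h by qNPA chemiluminescence. Background control endpoint, fitted as gain of signal versus DMSO.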
# [10] = read-out: glucuronosyltransferase (UGT1A1), UGT1A1 (gene 54658); assay: CLD_UGT1A1_6hr: CellzDirect (CLD) Gene Expression Assay for glucuronosyltransferase (UGT1A1) at 6 hours (AID 2283672)
# Outline: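 Primary human hepatocytes from two donor preparations, dosed with fresh solutions in 0.2% DMSO, harvested at 6 h. UGT1A1 mRNA measured by qNPA chemiluminescence; induction fitted upward versus DMSO.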
# [11] = tested on: Thyroperoxidase (TPO), gene 54314; assay: CCTE_Simmons_AUR_rTPO: CCTE's Amplex UltraRed Assay for Thyroperoxidase (TPO) Inhibition, Simmons Lab (AID 2283662);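 further: potency for loss of signal meaning inhibition of peroxidase activity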
# Outline: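 Cell-free peroxidase activity assay using rat thyroid gland microsomes with excess H2O2 (300 uM) and 25 uM Amplex UltraRed. Compounds tested from 5 nM to 87.5 uM; fluorescence measured after 30 min at 37C, analysed relative to DMSO baseline.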
smiles,measurement,setting,value
ClC1=C(Cl)[C@]2(Cl)[C@@H]3[C@H]4C[C@H]([C@@H]5O[C@H]45)[C@@H]3[C@@]1(Cl)C2(Cl)Cl,outcome,[1],inactive
same,outcome,[2],inactive
same,AC50,[3],81.5 µM (active)
CCCN(CCC)N=O,outcome,[1],inactive
same,outcome,[2],inactive
same,outcome,[3],inactive
CC(C)(O)C(=O)Nc1ccc([N+](=O)[O-])c(C(F)(F)F)c1,AC50,[1],22.1 µM (active)
same,outcome,[2],inactive
same,outcome,[3],inactive
Cc1cc(-c2ccc(N)c(C)c2)ccc1N,outcome,[1],inactive
same,outcome,[2],inactive
same,outcome,[3],inactive
O=C(O)C(F)(F)C(F)(F)C(F)(F)C(F)(F)C(F)(F)F,outcome,[1],inactive
same,outcome,[2],inactive
same,outcome,[3],inactive
Oc1ccc(Cl)cc1Cl,outcome,[1],inactive
same,outcome,[2],inactive
same,outcome,[3],inactive
CO/C=C(/C(=O)OC)c1ccccc1COc1cccc(C(F)(F)F)n1,AC50,[1],7.84 µM (active)
same,outcome,[2],inactive
same,AC50,[3],13.2 µM (active)
Nn1cnnc1,outcome,[1],inactive
same,outcome,[2],inactive
same,outcome,[3],inactive
ClC(Cl)=C(c1ccc(Cl)cc1)c1ccc(Cl)cc1,outcome,[1],inactive
same,outcome,[2],inactive
same,outcome,[3],inactive
C=CC(N)=O,outcome,[2],inactive
CCSC(=O)N(CC)C1CCCCC1,outcome,[1],inactive
same,outcome,[4],inactive
same,outcome,[5],inactive
same,outcome,[6],inactive
same,outcome,[7],inactive
same,outcome,[8],inactive
same,outcome,[9],inactive
same,outcome,[10],inactive
CC(C)(c1ccccc1)c1ccc(O)cc1,outcome,[2],inactive
same,AC50,[11],3.55 µM (active)
same,outcome,[3],inactive
Cc1ccccc1[N+](=O)[O-],outcome,[1],inactive
same,outcome,[3],inactive
N#Cc1ccc(N(CC(N)=O)CC(F)(F)F)cc1C(F)(F)F,outcome,[1],inactive
same,outcome,[2],inactive
same,outcome,[3],inactive
NS(=O)(=O)C(F)(F)C(F)(F)C(F)(F)C(F)(F)C(F)(F)C(F)(F)C(F)(F)C(F)(F)F,outcome,[1],inactive
same,outcome,[3],inactive
C[C@]12CCC(=O)C=C1CC[C@@H]1[C@@H]2CC[C@@]2(C)[C@H]1CC[C@]2(C)O,outcome,[1],inactive
same,outcome,[2],inactive
same,outcome,[3],inactive
CCOC(=O)C(O)(c1ccc(Cl)cc1)c1ccc(Cl)cc1,outcome,[1],inactive
same,outcome,[2],inactive
same,outcome,[3],inactive
